Whole data set: some 110,000 compounds, median “z-score” near -0.1, cut for the highest 2% near 2. The sample holds the highest values, similar compounds and a random draw of the others, so the mix is not that of the screen. Active and inactive are the calls of the source.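 How the source made its calls: active means z-score in the third read window above 3 or below -3; inactive means the rest.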

Sequence of Metabotropic glutamate receptor 8 (Rattus norvegicus) (P70579 whole entry, looked up): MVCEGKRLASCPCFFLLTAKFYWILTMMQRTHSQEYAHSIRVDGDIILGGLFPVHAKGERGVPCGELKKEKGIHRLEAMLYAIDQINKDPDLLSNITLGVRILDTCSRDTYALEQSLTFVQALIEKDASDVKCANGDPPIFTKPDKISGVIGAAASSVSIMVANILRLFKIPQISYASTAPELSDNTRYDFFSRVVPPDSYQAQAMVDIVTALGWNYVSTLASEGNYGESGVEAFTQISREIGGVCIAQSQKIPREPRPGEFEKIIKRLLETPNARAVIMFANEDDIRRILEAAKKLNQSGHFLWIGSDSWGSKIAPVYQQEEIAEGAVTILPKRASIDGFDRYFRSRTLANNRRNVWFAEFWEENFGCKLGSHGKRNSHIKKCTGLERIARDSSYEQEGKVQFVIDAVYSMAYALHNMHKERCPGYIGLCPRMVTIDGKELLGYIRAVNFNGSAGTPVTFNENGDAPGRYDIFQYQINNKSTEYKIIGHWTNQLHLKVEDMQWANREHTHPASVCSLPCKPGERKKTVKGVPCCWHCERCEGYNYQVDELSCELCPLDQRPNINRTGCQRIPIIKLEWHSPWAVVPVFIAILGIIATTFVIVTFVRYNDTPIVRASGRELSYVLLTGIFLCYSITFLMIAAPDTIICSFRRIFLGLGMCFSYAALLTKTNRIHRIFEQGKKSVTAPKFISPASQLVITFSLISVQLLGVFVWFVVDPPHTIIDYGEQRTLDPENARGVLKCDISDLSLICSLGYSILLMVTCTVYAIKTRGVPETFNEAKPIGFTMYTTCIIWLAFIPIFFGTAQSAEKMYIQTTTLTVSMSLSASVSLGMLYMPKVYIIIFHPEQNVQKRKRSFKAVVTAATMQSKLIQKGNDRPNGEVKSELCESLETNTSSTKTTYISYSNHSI

The experiment addresses Metabotropic glutamate receptor 8 (Rattus norvegicus) (UniProt P70579). Kind of experiment: rat mGluR8 modulators via GIRK flux, primary screen, cell-based, thallium flux, HTS (AID 488969). The following applies: HEK293 rat mGluR8, GIRK (G protein-gated inwardly rectifying potassium channel) thallium flux, FluoZin2; at 10 µM; stronger effect = higher value; submaximal glutamate (EC20) added with thallium.
With `O=C(c1ccc2c(=O)n(Cc3ccco3)c(=S)[nH]c2c1)N1CCN(Cc2ccccc2)CC1`, the z-score is 0.611.

`COc1ccc(C)cc1S(=O)(=O)N(C)CC(=O)N1CCCCCC1` registered a z-score of -0.534.

`Cc1[nH]n2c(=O)cc(C(C)(C)C)nc2c1-c1ccccc1`: the z-score is 4.43 (active).

As for `CCOC(=O)Nc1ccc([N+](=O)[O-])cc1C`, the z-score was 0.0184.

For `Cc1cc(NC(c2ccc(Cl)cc2)c2ccc3cccnc3c2O)no1` (stereo unspecified), the z-score amounted to 1.61.

As for `CCCOc1ccc(-c2csc(N)n2)cc1[N+](=O)[O-]`, the z-score stood at -0.349.

As for `O=C(C1CCCN1S(=O)(=O)c1cccc2cccnc12)N1CCN(c2ccccc2)CC1` (stereo unspecified), the z-score is -0.0642.

`COc1ccc(CO/N=C/c2c(C)[nH]c(=O)[nH]c2=O)cc1`: the z-score was 3.36 (active).

In turn, `COc1ccc(S(=O)(=O)N2CCC(c3cc(-c4cccc5ccccc45)n[nH]3)CC2)cc1` showed a z-score of 2.15.

For the compound `Cc1ccccc1CN1CCN(CC(=O)NCc2ccccc2)C1=O`, the z-score is 0.0216.

For the compound `C=C(C)CNC(=S)N/N=C(\C)c1ccc(Cl)s1`, the z-score is 2.26.

Turning to `CC1(c2ccccc2)CC(C)(C)N2C(=O)/C(=C3\SC(=S)NC3=O)c3cccc1c32` (stereo unspecified), the z-score is 5.26 (active).

Consider `Cc1occc1C(=O)Nc1ccc2ccccc2c1`, for which the z-score turned out to be 2.19.

The compound `COc1ccc(CNC(=O)COC(=O)[C@H](Cc2c[nH]c3ccccc23)NC(=O)c2cccs2)cc1` returned a z-score of 0.0349.

Compound `CC(=O)N1CCC(N(CCN2CCOCC2)C(=S)Nc2cc(C)ccc2C)CC1` gave a z-score of -0.0971.

Compound `CC(=C/c1ccc(C(C)C)cc1)/C=N/NC(=O)c1ccncc1` displayed a z-score of 2.21.

`O=C(CCn1cccc1)Nc1cc(F)ccc1F` registered a z-score of -0.224.

`CCOC(=O)C(NCCCO)c1ccccc1` (stereo unspecified) registered a z-score of -0.247.

As to `CC(NC(=O)COC(=O)c1cc(NS(=O)(=O)c2ccc(Cl)c([N+](=O)[O-])c2)ccc1O)C1CC2CCC1C2` (stereo unspecified), the z-score stood at -0.436.

Turning to `CCSc1nnc(NC(=O)CC)s1`, the z-score was 5.27 (active).

Consider `CCN(CC)c1ncnc2c1cnn2C`, for which the z-score was -0.228.

In turn, `CCN(CC)CC(O)COc1ccc2c(c1)OCO2` (stereo unspecified) registered a z-score of -0.199.

As to `CCOC(=O)c1c(-c2ccccc2)oc2ccc(OC)cc12`, the z-score amounted to 0.0333.

`O=C(O)c1ccc2c(c1)ncn2C1CCCCCC1` showed a z-score of 0.321.

In turn, `Cc1csc(NC(=O)C2CCCN(S(=O)(=O)c3cnc[nH]3)C2)n1` (stereo unspecified) had a z-score of 0.36.

With `CN(C)CCNC(=O)Nc1ccc(Cl)c(Cl)c1`, the z-score was 0.092.

Regarding `O=C(Nc1nc2ccccc2s1)C1CC(=O)N(c2ccc(Br)cc2)C1` (stereo unspecified), the z-score was 0.374.

The compound `NC(=O)C1CCN(CC(=O)Nc2cccc(C(=O)Nc3cccc(C(F)(F)F)c3)c2)CC1` came in with a z-score of -0.137.

The compound `COc1cc(NC(=O)c2cccnc2Sc2ccc(Cl)cc2)cc(OC)c1OC` registered a z-score of -0.134.

The compound `Cc1cccc(-c2nc(=S)c3c(o2)CCCC3)c1` showed a z-score of 0.856.

Turning to `Fc1ccccc1CNC(=S)Nc1ccc(Cl)cc1`, the z-score turned out to be 2.23.

In turn, `O=[N+]([O-])c1cc(/C=N/Nc2nc(N3CCOCC3)nc(N3CCOCC3)n2)ccc1Cl` registered a z-score of -0.222.

Turning to `O=C(c1cnn2c(C(F)(F)F)cc(-c3ccccc3)nc12)N1CCCc2ccccc21`, the z-score is -0.322.

With `COC(=O)c1ccc(CSc2nnc(Nc3ccccc3OC)s2)o1`, the z-score is 4.01 (active).

For the compound `O=c1c2cc(Cl)ccc2[nH]c(=S)n1Cc1cccs1`, the z-score was 4.2 (active).

For `Cc1nc2cc(-c3cccs3)[nH]n2c(=O)c1C`, the z-score was -0.15.

Consider `O=C(Nc1ncc(Br)s1)C(Cc1ccccc1)n1cccc1` (stereo unspecified), for which the z-score was 7 (active).

`CC(=O)Cc1nsc(NC(=O)c2cn(-c3ccccc3)nc2-c2ccc(Br)cc2)n1` registered a z-score of 0.229.

With `O=C(Nc1ccc(F)cc1)c1ccccc1`, the z-score is -0.000317.

With `C=C(C)C1CC=C(C)/C(=N/NC(=O)COc2ccc(C)cc2)C1` (stereo unspecified), the z-score is 1.47.

Regarding `Cc1cc(C(=O)NC(C)c2ccncc2)cs1` (stereo unspecified), the z-score came out at 2.05.

Regarding `COCCn1c(C)cc(C(=O)CN2C(=O)NC3(CCCCCCC3)C2=O)c1C`, the z-score was 0.319.

As for `CC(C)(C)NC(=O)C(c1ccc(F)cc1)N(Cc1ccco1)C(=O)Cn1nnc(-c2cccs2)n1` (stereo unspecified), the z-score was -0.585.

`Cc1csc(NC(=O)Cc2c[nH]c3ccccc23)n1` yielded a z-score of -0.137.

`CC(C)c1ccc(-c2noc(C3CCCN(C(=O)c4ccc(F)cc4F)C3)n2)cc1` (stereo unspecified): the z-score was -0.983.

For the compound `CCOC(=O)c1ccc(CNCc2ccccc2)cc1`, the z-score was found to be -0.07.

`COc1ccc(NC(=S)N/N=C2\CC(C)(C)Oc3ccc(OC)cc32)cc1`: the z-score is -0.239.

For `COCCNC(=O)C(c1cccs1)N(C(=O)Cn1nnc2ccccc21)c1ccc(OC)cc1` (stereo unspecified), the z-score is 0.0248.

As for `CC(C)C(=O)NC(Nc1ccccc1F)C(Cl)(Cl)Cl` (stereo unspecified), the z-score was -0.185.

The compound `CCCCOC(=O)c1ccc(NC(=O)c2cnc3n(c2=O)CCS3)cc1` showed a z-score of 0.203.

Compound `COc1ccc(NC(=O)C23CCC(C)(C(=O)O2)C3(C)C)cc1` (stereo unspecified) had a z-score of 0.0605.

With `O=C(N/N=C/c1ccc(OC(=O)c2ccccc2)cc1)c1ccc(CN2CCOCC2)cc1`, the z-score was 0.54.

In turn, `COc1ccc(S(=O)(=O)N(C)CC(=O)Nc2ccccc2OC)cc1` displayed a z-score of -0.484.

`CCNC(=S)NNC(=O)c1cccs1` yielded a z-score of -0.146.

`CCOc1ccc2[nH]c(=O)c(C(c3nnnn3C3CCCCC3)N3CCN(CC)CC3)cc2c1` (stereo unspecified) yielded a z-score of 0.408.

Regarding `CCCCC(=O)Nc1ccc(C(=O)Nc2cccnc2)cc1`, the z-score was 0.0123.

With `CC(C)(C)C(=O)/C=c1\[nH]c(=O)/c(=C\c2ccc(F)cc2)s1`, the z-score was 5.06 (active).

Take `CCN1CCN(Cc2ccccc2NC(=O)Nc2ccc(C)cc2)CC1`: the z-score was 0.088.

As for `Cc1cccc(C(=O)NC(=S)N2CCN(C(=S)NC(=O)c3cccc(C)c3)CC2)c1`, the z-score amounted to 0.153.

For `O=C(C1=C(O)/C(=C/c2ccc(O)cc2)CCC1)C(F)(F)F`, the z-score came out at 0.181.

Compound `CCOC(=O)NC(Nc1ccc(S(N)(=O)=O)cc1)(C(=O)OCC)C(F)(F)F` (stereo unspecified) came in with a z-score of 0.00287.

Take `Cc1onc(-c2ccccc2Cl)c1C(=O)N1CCc2ccccc2C1`: the z-score was -0.95.

With `O=C(Nc1ccccc1)N(C1=NCCCCS1)c1cccc2ccccc12`, the z-score turned out to be -0.463.

Compound `CN(Cc1ccccc1F)c1nc(-c2cccs2)nc2ccccc12` displayed a z-score of 0.11.

Compound `CCNCCNC(=O)c1c(O)c2ccccc2n(CC)c1=O` had a z-score of -0.289.

Regarding `CC1CCC(C(C)C)C(OC(=O)CSc2nc(N)cc(=O)[nH]2)C1` (stereo unspecified), the z-score amounted to -0.124.

As to `CCc1ccc(Nc2nnc(SCC(=O)Nc3cccc(S(=O)(=O)NC4=NCCCCC4)c3)s2)cc1`, the z-score is -0.205.

In turn, `CC(C)NC(=O)c1cccc(Br)c1` gave a z-score of -0.0557.

`CCc1ccc(OCC(=O)NC(NC(=S)Nc2ccccc2OC)C(Cl)(Cl)Cl)cc1` (stereo unspecified) returned a z-score of -0.163.

`CN(C)CCN1C(=O)c2oc3ccccc3c(=O)c2C1c1cccc(Br)c1` (stereo unspecified) displayed a z-score of 0.553.

Compound `Cc1cnc(NC(=O)CSc2ncn(-c3ccccc3)n2)s1` displayed a z-score of -0.143.

As to `CCOC(=O)C1CCN(S(=O)(=O)c2ccc(OCC(=O)OC)cc2)CC1`, the z-score is 0.845.

In turn, `COCc1nnc(NC(=O)CCSc2ccccc2)s1` returned a z-score of -0.0854.

Take `N#Cc1ccc(C(=O)Nc2cc(S(=O)(=O)Nc3ccc(Cl)cc3)ccc2N2CCCCC2)cc1`: the z-score is -0.309.

Regarding `CC(C)N(Cc1nc(-c2ccccc2)no1)C(=O)CCCN1C(=O)c2ccccc2C1=O`, the z-score came to -0.305.

`CCCCc1ccc(NC(=S)Nc2ccc(Cl)c(S(=O)(=O)N(C)C)c2)cc1`: the z-score is 5.93 (active).

Turning to `O=c1c2ccc(Cl)cc2nc(-c2cccc(C(F)(F)F)c2)n1O`, the z-score is 10.9 (active).

In the case of `C/C(=N\NC(=S)Nc1ccc(F)cc1)C1CC1`, the z-score was -0.155.

Turning to `Nc1ccc(Sc2cnn(-c3ccccc3)c(=O)c2Cl)cc1`, the z-score was -2.01.

`COc1ccc(C(=O)NC(=S)Nc2ccccc2N2CCCCC2)cc1[N+](=O)[O-]` yielded a z-score of 0.366.

Compound `O=C(C(=O)N1CCCc2ccccc21)N1CCCc2ccccc21` came in with a z-score of 0.0396.

On to `CCCCn1c(SCC(=O)N2CCOCC2)nnc1-c1ccoc1C`, for which the z-score is 1.9.

Regarding `CC(C)(C)c1ccc(OCCON2C(=O)CCC2=O)c(Cl)c1`, the z-score was 3.08 (active).

For the compound `CC1=CC(=O)OC1Cc1ccncc1` (stereo unspecified), the z-score was 14.2 (active).

In turn, `Cc1csc(SCC(=O)N2CCN(S(=O)(=O)c3ccc(Cl)cc3)CC2)n1` had a z-score of 0.756.

`CCOc1ccc(-c2nc(C#N)c(NCc3ccc4c(c3)OCO4)o2)cc1`: the z-score was 0.406.

Consider `C=C(C)C1CC=C(C)/C(=N/NC(=O)COc2cccc(C)c2)C1` (stereo unspecified), for which the z-score is 8.9 (active).

`COc1cc(OC)cc(C(=O)Nc2ccc(-c3nc4ccccc4o3)cc2)c1`: the z-score came to -0.273.

The compound `CC(C)(CNC(=O)/C=C/c1ccc(F)cc1)CNC(=O)/C=C/c1ccc(F)cc1` yielded a z-score of -0.186.

In the case of `COc1ccc(-c2cc(C(F)(F)F)c3c(n2)sc2c(O)cc(=O)[nH]c23)c(OC)c1`, the z-score is 5.32 (active).

For `c1ccc(COc2ccc(OCCCCN3CCCCC3)cc2)cc1`, the z-score was 2.79.

Take `S=C1NCCc2ccccc2C1c1ccccc1` (stereo unspecified): the z-score came out at -0.276.

In the case of `N#Cc1c(N2CCN(C(=O)c3ccccc3Cl)CC2)nc(-c2ccccc2)c2c1CCCC2`, the z-score is -0.453.

Consider `Cc1cccc(C(=O)NNC(=O)C(=O)NC(C)(C)C)c1`, for which the z-score worked out at 2.45.

In turn, `CCOCCOc1nc2c(c(=O)n(C)c(=O)n2C)n1CCc1ccccc1` returned a z-score of -0.18.

`O=C(Cc1c(F)cccc1Cl)c1ccc(O)cc1O` yielded a z-score of 0.0496.

`O=C(OC1CCN(c2ncc(C(F)(F)F)cc2Cl)CC1)c1ccc(Cl)cc1`: the z-score was -0.0974.

`Cc1nc2ncnn2c(C)c1CCC(=O)Nc1csc(N)n1` displayed a z-score of -0.0552.

Consider `O=C(NCCCn1ccnc1)Nc1ccc(Cl)c(Cl)c1`, for which the z-score was 3.92 (active).

The compound `CC(=O)/C=C(\C)Nc1ccc(-c2cnc(-c3ccccc3)o2)cc1` showed a z-score of 0.0863.

`O=C(CN(C(=O)c1cccc([N+](=O)[O-])c1)C1CCCCC1)Nc1ccc(Cl)c([N+](=O)[O-])c1` gave a z-score of -0.137.

Consider `COc1c(F)c(F)c(C(=O)Nc2ccc3oc(-c4ccncc4)nc3c2)c(F)c1F`, for which the z-score was -0.29.

Consider `CCOC(=O)COc1ccc(S(=O)(=O)NCc2cccnc2)cc1`, for which the z-score was 0.014.

Consider `O=C(NC(=S)Nc1ccccc1N1CCOCC1)c1cccs1`, for which the z-score is 4.28 (active).

For the compound `Cc1cc(C)cc(OCC(=O)N2N=C(C(F)(F)F)CC2(O)C(C)(C)C)c1` (stereo unspecified), the z-score was 4.9 (active).

`O=C(O)c1ccc(CNCc2c(Cl)cccc2Cl)cc1` came in with a z-score of 0.0291.

In turn, `CCOCCCNC(=O)c1ccc(CS(=O)(=O)Cc2cccc(C)c2)o1` showed a z-score of 0.789.

On to `Cc1cc(C(=O)OCC(=O)NC(C)(C)C)c2ccccc2n1`, for which the z-score stood at -0.284.

In turn, `COc1ccc(C(=O)C(CCCCC(CN(C)C)C(=O)c2ccc(OC)cc2)CN(C)C)cc1` (stereo unspecified) had a z-score of -0.494.

On to `Cc1ccc(S(=O)(=O)N2CCN(c3ccc(C(F)(F)F)cc3[N+](=O)[O-])CC2)cc1`, for which the z-score came out at -0.0811.

`O=C(Cn1nnc(-c2ccccc2)n1)OCc1csc(-c2ccccc2)n1` had a z-score of -0.49.

`COc1ccc(S(=O)(=O)N(C)CC(=O)NCc2ccco2)cc1` gave a z-score of -0.29.

For the compound `CCN1CCN(Cc2cccc(Oc3ccccc3)c2)CC1`, the z-score is 0.156.

As for `CCc1cc(C(=O)NNC(=S)NCc2ccccc2)cs1`, the z-score is 0.0336.

Take `O=C(CCCSc1nc2ccccc2[nH]1)NCc1ccc(Cl)cc1`: the z-score is -0.328.

For the compound `COc1ccc(NC2=Nc3cccc4cccc2c34)cc1OC`, the z-score was 4.9 (active).

Source of the values: PubChem BioAssay AID488969 (Vanderbilt High Throughput Screening Facility, 2010).
